From PubChem BioAssay (NCI) come the findings set out here.

About 83,000 compounds went through this panel and 20% of them were active in at least one assay; those are over-represented in the sample as a whole.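 Step 1: grow cells in 96-well plates. Step 2: add test compound at a single concentration. Step 3: incubate 48 h. Step 4: record percent growth.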 A number with no mark means an inactive call. Activity calls are given as the source filed them. Rule for the calls: active = growth percent below 10; inactive = the rest.

Test systems include SR leukemia; RPMI-8226 leukemia; OVCAR-8 ovarian; OVCAR-5 ovarian; OVCAR-4 ovarian; SK-OV-3 ovarian; IGROV1 ovarian; OVCAR-3 ovarian; HS 578T breast; NCI/ADR-RES ovarian; T-47D breast; BT-549 breast; MDA-MB-435 melanoma; SW-620 colon; HCT-116 colon; HCC-2998 colon; KM12 colon; MCF7 breast.
Common to all, as to assay: NCI-60 one-dose screen, 48 h (100 = growth as untreated, 0 = no growth, -100 = all killed)
Holding throughout (settings): 10 µM unless noted

As to `COc1cc2c3c(c4c5ccccc5[nH]c4c2c(OC)c1OC)C(=O)N(O)C3=O`, the growth with SR leukemia was 14.3%; in the assay on RPMI-8226 leukemia it was 31.6%; with OVCAR-8 ovarian it was 36.8%; in the assay with OVCAR-5 ovarian it was 112%; in the assay with OVCAR-4 ovarian, 56.6%; in the assay on SK-OV-3 ovarian, 48.8%. The growth in the assay with IGROV1 ovarian is 9.03% (active); in the assay with OVCAR-3 ovarian it was 49.5%; in the assay on HS 578T breast it was 67.4%; in the assay on NCI/ADR-RES ovarian it was 43.8%; with T-47D breast, 19.5%; in the assay on BT-549 breast it was 46.2%. In addition, the growth is 56.1% in the assay on MDA-MB-435 melanoma; 49% in the assay with SW-620 colon; 16.8% in the assay with HCT-116 colon; 55.3% in the assay on HCC-2998 colon; 53.7% in the assay on KM12 colon.
As to `O=C(NO)c1ccc(Cn2c(=O)n(-c3ccccc3)c(=O)c3ccccc32)cc1`, the growth with SR leukemia was 7.9% (active); in the assay with RPMI-8226 leukemia, 14.8%; in the assay with OVCAR-8 ovarian it was -6.49% (active); in the assay on OVCAR-5 ovarian it was 62.2%; in the assay with OVCAR-4 ovarian, 18.7%; in the assay on SK-OV-3 ovarian, 26.3%. The growth is 33.5% with IGROV1 ovarian; 24.2% in the assay with OVCAR-3 ovarian; 57.8% in the assay on HS 578T breast; 101% with NCI/ADR-RES ovarian; 14.1% in the assay with T-47D breast; 32.4% with BT-549 breast. The growth with MDA-MB-435 melanoma was -64.2% (active); in the assay with MCF7 breast, 33.2%; in the assay on HCT-116 colon, -53.1% (active); with HCC-2998 colon, 54.1%; with KM12 colon, -7.84% (active).
For `O=C1/C(=C\c2ccc(Br)o2)SC(=S)N1CCc1ccc(O)cc1`, the growth in the assay on SR leukemia was 66.9%; with RPMI-8226 leukemia, 26.6%; in the assay with OVCAR-8 ovarian it was 97.2%; in the assay on OVCAR-5 ovarian it was 80%; in the assay with OVCAR-4 ovarian, 65.3%; in the assay on SK-OV-3 ovarian, 86.5%. The growth was 62.6% with IGROV1 ovarian; 62.9% with OVCAR-3 ovarian; 93.2% in the assay with HS 578T breast; 98.7% in the assay with NCI/ADR-RES ovarian; 57.7% in the assay with T-47D breast; 71.3% in the assay with MDA-MB-435 melanoma. The growth is 102% with SW-620 colon; 33.4% with MCF7 breast; 77.7% in the assay with HCT-116 colon; 119% in the assay on HCC-2998 colon; 19.5% with KM12 colon.
Turning to `CC(=O)Nc1cc(F)cc(C(F)(F)F)c1Cl`, the growth is 101% in the assay with SR leukemia; 105% in the assay with RPMI-8226 leukemia; 105% in the assay on OVCAR-8 ovarian; 96.2% in the assay on OVCAR-5 ovarian; 98.1% with OVCAR-4 ovarian; 106% with SK-OV-3 ovarian. Further, the growth in the assay with IGROV1 ovarian was 100%; in the assay with OVCAR-3 ovarian, 104%; in the assay with HS 578T breast it was 88.2%; with NCI/ADR-RES ovarian, 96.1%; in the assay with T-47D breast, 96.7%; with BT-549 breast it was 95.8%. Moreover, the growth was 99.3% in the assay on MDA-MB-435 melanoma; 91.5% in the assay with MCF7 breast; 94.1% in the assay on HCT-116 colon; 98.4% in the assay on HCC-2998 colon; 96.3% in the assay with KM12 colon.
For `C=C(C)[C@@H]1CC[C@]2(C(=O)OC)CC[C@]3(C)[C@H](CC[C@@H]4[C@@](C)(CC/C(N)=N/O)[C@H](C(=C)C)CC[C@]43C)[C@@H]12`, the growth was 69.2% in the assay on SR leukemia; 93% in the assay with RPMI-8226 leukemia; 102% with OVCAR-8 ovarian; 105% in the assay with OVCAR-5 ovarian; 92.1% in the assay on OVCAR-4 ovarian; 115% with SK-OV-3 ovarian. The growth with IGROV1 ovarian was 107%; with OVCAR-3 ovarian it was 103%; in the assay on HS 578T breast, 93.9%; in the assay with NCI/ADR-RES ovarian it was 101%; with T-47D breast, 91%; in the assay with BT-549 breast, 97.8%. The growth in the assay with MDA-MB-435 melanoma was 101%; with MCF7 breast it was 88.3%; in the assay with HCT-116 colon, 89.8%; in the assay with HCC-2998 colon, 96.3%; with KM12 colon it was 99.1%.
On to `COc1cc(-c2cc3ncccc3c3nc(OCCN(C)C)c4cccnc4c23)cc(OC)c1OC`, for which the growth was 8.77% (active) in the assay with SR leukemia; -7.46% (active) in the assay with RPMI-8226 leukemia; -5.22% (active) with OVCAR-8 ovarian; 44.8% in the assay with OVCAR-5 ovarian; -43.9% (active) in the assay on OVCAR-4 ovarian; -10.8% (active) with SK-OV-3 ovarian. The growth was 9.72% (active) with IGROV1 ovarian; -25.6% (active) with OVCAR-3 ovarian; 14.4% in the assay on HS 578T breast; 5.27% (active) with NCI/ADR-RES ovarian; 37% with T-47D breast; 41.6% in the assay with BT-549 breast. For the same molecule, the growth with MDA-MB-435 melanoma is 18.1%; in the assay with MCF7 breast it was 3.86% (active); with HCT-116 colon it was -21.8% (active); in the assay on HCC-2998 colon, 17.1%; in the assay on KM12 colon, 18.7%.
On to `Nc1nc(N)c2nc3c(nc2n1)CCCCCCCCCC3`, for which the growth with SR leukemia was 32.2%; in the assay with RPMI-8226 leukemia it was 85.6%; in the assay on OVCAR-8 ovarian it was 39.9%; in the assay on OVCAR-5 ovarian, 69.4%; in the assay on OVCAR-4 ovarian, 61.9%; in the assay on SK-OV-3 ovarian, 78.9%. Moreover, the growth with IGROV1 ovarian is 37.1%; in the assay with OVCAR-3 ovarian, 81.9%; in the assay on HS 578T breast it was 72.6%; with NCI/ADR-RES ovarian, 52.9%; with T-47D breast, 82.1%; in the assay with BT-549 breast, 74.5%. For the same molecule, the growth was 34.3% with SW-620 colon; 46.2% in the assay with MCF7 breast; 21.4% in the assay with HCT-116 colon; 39.2% in the assay with HCC-2998 colon; 61.4% with KM12 colon.
With `C=C1C(=O)O[C@H]2[C@H]1CC/C(COC(=O)N[C@H](Cc1c[nH]c3ccccc13)C(=O)OC)=C\CC[C@@]1(C)O[C@@H]21`, the growth with SR leukemia is 3.67% (active); in the assay with RPMI-8226 leukemia, 2.85% (active); in the assay with OVCAR-8 ovarian it was 50.5%; with OVCAR-5 ovarian, 98.6%; with OVCAR-4 ovarian, 61.4%; with SK-OV-3 ovarian it was 96.2%. Further, the growth in the assay on IGROV1 ovarian was 16.5%; in the assay on OVCAR-3 ovarian, -21.9% (active); in the assay on HS 578T breast, 81.1%; in the assay on NCI/ADR-RES ovarian it was 87.2%; in the assay with T-47D breast, -45.3% (active); in the assay with BT-549 breast it was 26.4%. Moreover, the growth in the assay with MDA-MB-435 melanoma is 54.8%; in the assay on SW-620 colon, -1.92% (active); with HCT-116 colon, -58.2% (active); in the assay with HCC-2998 colon, 101%; in the assay on KM12 colon it was 92.6%.
For `COc1cc(/C=C/c2cc(/C=C/c3ccc(O)c(OC)c3)n(-c3ccccc3)c(=O)n2)ccc1O`, the growth was 30.7% in the assay with SR leukemia; 50.7% in the assay with RPMI-8226 leukemia; 79.1% in the assay on OVCAR-8 ovarian; 113% in the assay with OVCAR-5 ovarian; 61.3% with OVCAR-4 ovarian; 90.7% in the assay with SK-OV-3 ovarian. Further, the growth was 87% in the assay with IGROV1 ovarian; 72.3% in the assay on OVCAR-3 ovarian; 69.6% in the assay on HS 578T breast; 97.7% in the assay with NCI/ADR-RES ovarian; 71.4% with T-47D breast; 56.9% in the assay on BT-549 breast. In addition, the growth is 73.1% in the assay with MDA-MB-435 melanoma; 40.8% in the assay on MCF7 breast; 55.6% with HCT-116 colon; 104% in the assay with HCC-2998 colon; 63.2% in the assay on KM12 colon.
